Screening data (PubChem BioAssay)
Most compounds without a hit are left out; they make up all but 1.3% or so of the library.
PrP UTR inh: inhibition of PrP 5' UTR reporter expression; inhibition, % (no concentration beside the values); actives 0.35% (n = 340,000); cell-based PrP 5' UTR mRNA reporter, plate reader; in the data active = inhibition above about 52%; note: 0 = median of the neutral control wells
CCHF vOTU inh: CCHFV vOTU protease inhibition; Pep-AMC fluorescence; inhibition, % at 11.5 µM; actives 0.55% (n = 370,000); in the data active = inhibition above about 30%; note: 0% = vehicle wells with enzyme and 100% = no enzyme wells
PrPC surface inh: cell surface PrPC inhibition, primary TR-FRET screen; P04156; inhibition, % at 13.8 µM; actives 0.43% (n = 370,000); TR-FRET read-out; AID 720596; in the data active = inhibition above about 24%; note: 0% = median of the test wells and 100% = reference compound wells
SARS 3CLpro inh: SARS-CoV 3CLpro protease inhibition; actives 0.14% (n = 290,000); inhibition, % at 6 µM; recombinant SARS-CoV 3CLpro, quenched FRET peptide cleavage; P0C6X7; in the data active = inhibition above about 12%
PrP UTR cherry: prion 5' UTR mRNA inhibition, cherry-pick retest; shares compounds with PrP UTR inh; cell-based prion protein 5' UTR reporter, plate reader; inhibition, % at 2.5 µM; actives 48% (n = 1,100); AID 504592; in the data active = inhibition above about 54%; inconclusive = no clear call, values can overlap the other calls
Active calls of the source: *; ? = inconclusive; . = no result shown; ! = not active in a repeat.

SMILES | PrP UTR inh | CCHF vOTU inh | PrPC surface inh | SARS 3CLpro inh | PrP UTR cherry
O=C(O)C1(Br)CC12c1ccccc1-c1ccccc12 (stereo unspecified) | 53.8* | -0.5 | 0.9 | . | -6.5
Cc1ccc(S(=O)(=O)N2[C@@H](c3ccc(F)cc3)C(C(=O)O)=CC[C@H]2c2ccc(C(C)C)cc2)cc1 | -15.6 | 24.2 | 4.3 | . | .
CC1(C(=O)Nc2ccc3c(c2)OCCO3)CC1(Cl)Cl (stereo unspecified) | -17.8 | -8.5 | -3.8 | -0.4 | .
COc1ccc2[nH]c(-c3cccc(F)c3)cc(=O)c2c1 | 62.2* | -19.5 | -1.4 | -1.4 | 91.7*
Nc1nc2n(n1)C(=O)CC(c1ccccc1[N+](=O)[O-])N2 (stereo unspecified) | 78.2* | -5.2 | -1.5 | 2.4 | 1.7
CC(=O)c1ccc(Nc2ncnc3ccc(Br)cc23)cc1 | . | 6.3 | 6.2 | . | .
Cc1nc(COC(=O)c2ccc(S(=O)(=O)N3CCCC3)cc2)cs1 | 89.4* | -11.7 | -0.6 | 5.0 | -12.4
O=C(COc1ccccc1[N+](=O)[O-])Nc1cccc(Cl)c1N1CCOCC1 | -13.8 | 14.6 | 5.8 | -2.1 | .
COc1cc(C2c3cc4c(cc3C(O)C3COCC23)OCO4)cc(OC)c1OC (stereo unspecified) | 1.2 | 11.6 | -3.2 | . | .
COCCCN=C1NN=C(c2cc(C)n(Cc3ccco3)c2C)CS1 | 68.0* | 10.1 | 1.6 | 3.9 | 81.9*
NC(=S)NN=Cc1nccc2ccccc12 | 78.6* | 17.0 | 23.5 | . | 71.0*
O=C(c1ccc(C(F)(F)F)cc1)C1CCCN(C(=O)CCc2ccncc2)C1 (stereo unspecified) | -10.7 | 6.3 | 7.0 | 1.8 | .
CC(=O)N1CCc2cc(S(=O)(=O)CCC(=O)Nc3ccc4c(c3)OCCO4)ccc21 | -19.0 | -1.0 | 4.6 | 1.0 | .
O=C(Nc1nc(-c2cccs2)cs1)c1ccc(Cl)s1 | -16.9 | 5.8 | 7.3 | 3.1 | .
COC(=O)c1ccc(CN2CCCC(C(=O)Nc3cccc(-n4cccn4)c3)C2)cc1 (stereo unspecified) | 6.3 | -0.1 | -2.2 | -7.2 | .
O=C(N/N=C/c1ccncc1)C1CC1(c1ccccc1)c1ccccc1 (stereo unspecified) | -0.1 | -7.6 | 12.8 | -1.2 | .
c1c2c(cc3sc(N4CCOCC4)nc13)OCCO2 | 56.1* | 0.1 | 2.8 | -4.7 | ?
COc1ccc(C(CNC(=O)c2ccc(S(=O)(=O)N3CCCC3)cc2)N2CCOCC2)cc1 (stereo unspecified) | -17.1 | 4.0 | -7.1 | 3.8 | .
COc1ccc(OCc2cccc(C(=O)O)c2)cc1 | 93.3* | -8.4 | -0.6 | . | 93.6*
CC1CN(C(=O)CCC(=O)NCc2ccc(Cl)cc2)c2ccccc2S1 (stereo unspecified) | 62.9* | -3.5 | 13.6 | -1.3 | -13.2
O=C(Nc1cccc(C(F)(F)F)c1)c1c(O)c2ccccc2[nH]c1=O | -20.4 | . | . | 4.4 | .
O=C(CSc1cn(CCNC(=O)c2ccc3ccccc3c2)c2ccccc12)NCc1ccco1 | 58.1* | 10.1 | 3.1 | -4.9 | 6.2
COc1ccc(CCNC(=O)C2CCN(C(=O)NC3CCCCC3)CC2)cc1 | -15.6 | 11.3 | 1.4 | 3.6 | .
Nc1ccc(Oc2cccc(Oc3ccc(N)cc3)c2)cc1 | 67.2* | 1.0 | 9.6 | 2.0 | 75.0*
CCN(CC)S(=O)(=O)c1ccc(C(=O)NCc2ccc3c(c2)OCO3)cc1 | -27.1 | -8.7 | -0.4 | -0.5 | .
SMILES | PrP UTR inh | CCHF vOTU inh | PrPC surface inh | SARS 3CLpro inh | PrP UTR cherry
COC(=O)C(=O)C1CCc2c(Cl)cc(OC)c(OC)c2C1=O (stereo unspecified) | 93.6* | -3.6 | -14.2 | . | -15.6
CCOC(=O)C1(CC2CCCCO2)CCN(Cc2ccc(OC)cc2F)CC1 (stereo unspecified) | 79.6* | -16.4 | -5.7 | -2.1 | -14.6
CCOc1ccc(OCc2cccc(C(=O)O)c2)cc1 | 92.7* | -2.6 | 3.7 | . | 94.6*
COC(=O)CCCCC(=O)OC | -18.6 | -8.4 | 1.4 | . | .
NC(=O)COC(=O)c1ccc(S(=O)(=O)N2CCCCCC2)cc1 | -15.6 | 5.2 | -0.7 | -1.4 | .
CC(=O)CSc1nnc(Cc2ccc([N+](=O)[O-])cc2)o1 | -25.5 | -6.6 | -17.2 | 1.3 | .
CCOc1ccccc1OCCCC(=O)N1CCN(S(=O)(=O)c2ccc(Cl)cc2)CC1 | 87.2* | -3.9 | -6.1 | . | -10.4
CCCCCn1c2c(c(=N)c3ccccc31)CCC2 | -22.2 | -0.7 | 9.8 | -3.8 | .
N=c1ccn2c(n1)O[C@H]1[C@@H](CO)[C@H](O)O[C@H]12 | 52.2* | -4.7 | -0.1 | . | 37.9
CCOc1ccc2c(c1)C(C)=CC(C)(C)N2S(=O)(=O)c1ccc(C)cc1 | 66.0* | 17.8 | 9.5 | 3.6 | 86.7*
